High-throughput results from PubChem.
Gli-Sufu block: Gli-Sufu pathway antagonists, primary screen, luciferase luminescence, Sufu-KO-LIGHT cells, uHTS. Sufu-KO-LIGHT fibroblasts, Gli luciferase reporter luminescence. inhibition, % at 5 µM. actives 0.74% (n = 340,000);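 active = inhibition above about 55%, limit read from the data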;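 also: 0% = DMSO-treated cells and 100% = wells with medium but no cells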
TAG inh: inhibitors of triacylglycerol accumulation, primary screen, cell-based, uHTS, fluorescence, H9c2. H9c2 cells, Nile Red lipid (TAG) fluorescence; cells loaded with 200 µM oleic acid. inhibition, % at 12.5 µM. actives 0.66% (n = 230,000);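 active = pattern-corrected inhibition of lipid staining of at least 50% with the nuclear-stain viability signal not falling by more than 50%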;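 also: 0% = DMSO wells and 100% = triacsin C control wells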
aSyn 5UTR inh: MLPCN primary screen, SNCA 5' untranslated region; alpha-synuclein 5'UTR reporter, inhibitor activity; inhibition, % (tested at 7.5 µM); actives 0.82% (n = 300,000); in the data active = inhibition above about 60%;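 also: H4 neuroglioblastoma cells stably carrying SNCA 5'UTR luciferase fusion; 0% = DMSO wells and 100% = positive control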
Jurkat NFkB inh: inhibitors of induced NF-kB luciferase reporter, primary screen, TCR NF-kB activation inhibitor project, cell-based, luminescence, uHTS; Jurkat, PMA/ionomycin-induced NF-kB luciferase reporter; inhibition, % at 4 µM; actives 0.53% (n = 330,000); in the data active = inhibition above about 50%
Shn3 3UTR inh: reduction of Shn3 3'UTR firefly luciferase signal, primary screen, Schnurri-3 inhibitor project, cell-based, Clone20 osteoblasts, set 2; Clone20 osteoblast Shn3 3'UTR firefly luciferase, 24 h; AID 588674, 2011; actives 0.52% (n = 360,000); inhibition, % at 12.5 µM;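 active = mean inhibition of at least 75% with every replicate also reaching 75%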;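 also: 0% = median of neutral control wells and 100% = pilot-screen positive control compound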
697 NFkB inh: inhibitors of PMA/ionomycin-induced NF-kB reporter, 697 cells, primary screen, B-cell NF-kB inhibitor project, cell-based, luminescence, uHTS | 697 B-cell NF-kB luciferase reporter, 16 h | inhibition, % at 4 µM | actives 0.33% (n = 330,000) | AID 435022, 2010; in the data active = inhibition above about 35%
Gli antag conf: Gli-SUFU pathway antagonists, confirmation, single concentration, luciferase luminescence, Sufu-KO-LIGHT cells; shares compounds with Gli-Sufu block; Gli luciferase reporter; inhibition, % at 5 µM; actives 40% (n = 2,500); AID 602428, 2012;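 active = mean inhibition at 5 µM reaching about 45%, limit read from the data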;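 also: plate controls were DMSO-treated cells for no effect and wells lacking cells for full effect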
SufuKO cytotox: cytotoxicity in Sufu-KO-LIGHT cells, confirmation, cytotoxicity control for Gli-SUFU antagonist project, cell-based, ATP luminescence, single concentration | shares compounds with Gli-Sufu block | cytotoxicity, % at 5 µM | actives 32% (n = 2,500) | AID 651994, 2013;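 active = mean cytotoxicity at 5 µM above about 25%, limit read from the data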;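 also: cells exposed to compound overnight for roughly 16 to 18 hours; plate controls were DMSO wells with cells for no effect and medium without cells for full effect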
Wnt3a counter: Wnt3a reporter signal inhibition, confirmation, counter-screen for Gli-SUFU antagonist project, Wnt-LIGHT cells, luminescence, single concentration. shares compounds with Gli-Sufu block. Wnt3a-driven luciferase reporter. inhibition, % at 6.25 µM. actives 20% (n = 2,500). AID 651995, 2013;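 active = mean inhibition above about 25%, limit read from the data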
Active calls of the source: *; x = no result given. Shown are actives, neighbours in structure and some others; about 2.3% of the full set was active somewhere.

SMILES	Gli-Sufu block	TAG inh	aSyn 5UTR inh	Jurkat NFkB inh	Shn3 3UTR inh	697 NFkB inh	Gli antag conf	SufuKO cytotox	Wnt3a counter
Clc1ccc(CN=C2Nc3ccccc3CS2)cc1	-113.5	-12.6	-181.7	-102.2	-47.4	-122.1	x	x	x
Nc1nonc1C(=O)NCCNCc1cc(Br)ccc1OCc1ccccc1F	51.0	-34.1	-17.8	13.3	84.6*	-14.2	44.2	34.2*	2.2
Oc1ccccc1-c1cc(C(F)(F)C(F)F)nc(-c2ccccc2)n1	-0.1	x	x	15.3	-13.0	16.2	x	x	x
COc1cccc(C=NNC(=O)C(C)SC(C)C(=O)NN=Cc2cccc(OC)c2)c1 (stereo not drawn)	52.1	-8.2	x	x	-7.2	x	6.0	-13.6	-10.5
Cc1sc2ncnc(N3CCN(S(=O)(=O)c4ccc(C(C)(C)C)cc4)CC3)c2c1C	54.8	-33.5	x	-4.3	72.7	0.5	61.2*	25.4*	16.3
Cc1ccc(C(=O)N/N=C\C=C\c2ccc(Br)cc2)cn1	50.8	x	-14.3	-8.9	-24.3	-11.3	26.7	5.4	-4.4
O=C(O)Cn1cnc2c(OCc3ccccc3)ncnc21	17.6	-4.3	x	-5.1	-11.5	-7.0	x	x	x
COc1ccc(CNC(=O)CSc2nnc(-c3ccc(NC(C)=O)cc3)n2C)cc1	3.2	x	-22.0	11.9	-1.4	14.3	x	x	x
CCn1c(=O)n(CC)c2cc(N3CCCC3)c(NC(=O)c3ccc(C)c([N+](=O)[O-])c3)cc21	50.8	x	19.5	1.6	-3.6	3.6	52.9*	34.7*	7.5
Cc1ccc(S(=O)(=O)Nc2ccc3nc(C)oc3c2)cc1	23.9	-26.0	x	x	27.2	x	x	x	x
Cc1ccc(C)c(NC(=S)NC2CC3CCC(C2)N3Cc2ccco2)c1 (stereo not drawn)	75.8*	x	-0.8	2.8	6.8	-10.5	32.4	0.1	4.4
CN1C(=O)/C(=C/c2cccc(Cl)c2)Sc2ccc(C(=O)N3CCOCC3)cc21	19.1	x	-26.0	8.9	-6.6	-4.0	x	x	x
CCOC(=O)C1(C)CCCN1C(=O)c1ccc(C(F)(F)F)nc1C (stereo not drawn)	x	-12.7	x	x	-10.6	x	x	x	x
C[N+]1(CC(=O)OC2CCCCCCCCCCC2)CCCC1	64.6*	-8.1	18.9	-2.2	-2.8	-6.9	55.9*	29.4*	-30.5
NC(N)=NC(N)=Nc1ccc(SC(F)(F)F)cc1	67.0*	x	-0.4	6.9	68.3	-30.5	71.9*	27.9*	94.4*
O=C(CN1CCOCC1)Nc1ccc(Oc2ccccc2)cc1	-0.5	14.8	-0.7	5.5	1.2	-21.7	x	x	x
CCCC(=O)Nc1c2c(nn1-c1ccc(OC)cc1)CS(=O)C2 (stereo not drawn)	50.9	7.1	3.9	3.0	-3.1	-17.5	8.0	18.1	-0.2
NC1(C(=O)O)CSSC1	10.2	70.8	x	x	11.2	x	x	x	x
O=C(Nc1nc(-c2cccs2)cs1)c1cccc(S(=O)(=O)N2CCCCCC2)c1	61.1*	5.5	3.4	-17.5	59.3	-30.8	57.6*	-5.4	-81.1
CCOC(=O)c1c(C)[nH]c(C(=O)C(C)Sc2ccc(Cl)cc2)c1C (stereo not drawn)	10.8	x	-97.4	4.9	-40.6	-1.8	x	x	x
CC(C)c1ccc(S(=O)(=O)c2nnn3c2nc(N2CCCCC2)c2ccccc23)cc1	1.8	x	25.9	5.8	7.7	-7.6	x	x	x
Cc1nn(CC(=O)NC2(C#N)CCCCC2)c(C)c1[N+](=O)[O-]	-0.2	-10.4	x	-9.5	-2.6	-27.9	x	x	x
Cn1c(=O)c2c(nc(NCc3ccc4c(c3)OCO4)n2Cc2ccccc2)n(C)c1=O	63.7*	17.9	18.0	10.4	60.1	2.4	62.2*	32.1*	7.9
Clc1ccc(Nc2ncnc3c2cnn3-c2ccccc2)cc1	-40.9	-24.8	-119.0	-62.9	14.0	-67.0	x	x	x
COc1ccc(Cl)cc1C(=O)NC(=S)Nc1cc(-c2nc3ccccc3[nH]2)ccc1C	9.2	x	-22.2	-50.0	9.8	-51.5	x	x	x
SMILES	Gli-Sufu block	TAG inh	aSyn 5UTR inh	Jurkat NFkB inh	Shn3 3UTR inh	697 NFkB inh	Gli antag conf	SufuKO cytotox	Wnt3a counter
CCN(CC)CCNc1nc2c(c(=O)[nH]c(=O)n2C)n1CC(O)COc1ccc(Cl)cc1Cl (stereo not drawn)	4.1	x	3.3	-11.4	-2.1	12.7	x	x	x
CCN(CC)c1ccc(/C=N/NC(=O)c2c(Cl)cnn2C)c(O)c1	87.4*	x	90.0*	31.8	79.3	-2.9	67.5*	33.5*	58.7*
COc1ccc(NC(=O)/C(C#N)=C\c2cc(C)n(-c3ccc4c(c3)OCO4)c2C)cc1	64.1*	2.9	-107.0	46.1	25.7	-53.9	56.1*	56.1*	-65.2
CCn1c(=N)n(CC(=O)c2ccc(Br)s2)c2ccccc21	10.4	6.0	-50.6	-26.7	x	-22.8	x	x	x
COc1ccc2c(c1)c1ncn(CCN3CCCC3)c(=O)c1n2C	2.5	x	7.5	-17.4	-26.8	-7.3	x	x	x
Cc1c(C(=O)Nc2ccc(N3CCOCC3)cc2)cccc1[N+](=O)[O-]	10.2	-7.5	-3.7	6.5	-3.2	15.7	x	x	x
CCC(C)(C)n1nnnc1C(c1cc2ccc(OC)cc2[nH]c1=O)N1CCc2ccccc21 (stereo not drawn)	55.7*	x	-9.8	-20.8	12.7	-30.5	27.4	10.7	-3.1
Cc1ccc(C)c(C(=O)Cn2ncc(Cl)c(Cl)c2=O)c1	29.7	25.6	13.3	11.1	65.5	-9.7	x	x	x
CCn1c(SCc2nc3ccccc3c(=O)[nH]2)nc2ccccc21	56.2*	-0.2	9.7	4.7	-24.9	-0.6	13.0	25.5*	-23.5
Cn1nc(-c2ccc(C(=O)N3CCN(Cc4ccccc4)CC3)cc2)c2ccccc2c1=O	53.0	x	-1.0	10.1	38.2	-30.3	35.9	6.4	9.3
COc1ccc(C2(O)CN(c3ccc(C)cc3)C3=[N+]2CCCC3)cc1 (stereo not drawn)	53.6	1.6	13.1	-8.0	81.5	7.3	55.5*	33.0*	-0.3
COC(=O)C(C)Sc1nc2c(cnn2-c2ccc(Cl)cc2)c(=O)[nH]1 (stereo not drawn)	60.1*	x	12.1	-8.2	-9.5	-5.1	16.1	7.1	1.1
